# High-throughput results: PubChem BioAssay, National Center for Advancing Translational Sciences (NCATS)
# This is a sample that favours compounds with a hit; in the whole collection about 1.2% have one here.
# Mito fusion act – qHTS Assay for Small Molecule Inhibitors of Mitochondrial Division or Activators of Mitochondrial Fusion | AID 485298, 2010 | S. cerevisiae fusion-defective mutant growth rescue, CellTiterGlo 48 h | Potency, µM (top dose mostly 46.1 µM), for the others: at the highest dose growth rescue (activation), actives largely listed as activators | hit rate 0.23% among 320,000; further: % of control where 0% means no effect; nearly all actives have a fitted effect of over 45% in size
#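 Luminescent cell viability in 1536-well qHTS format served as the measure of rescued growth in ts fusion-mutant S. cerevisiae cultured on non-fermentable YPEG for 48 hours at 37C.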
# BRCA1 expr act – qHTS Assay to Identify Small Molecule Activators of BRCA1 Expression; MCF7-BRCA1-FFLuc reporter, luminescence, 48 h; response scale: scaled: vehicle 0%, 10 µM genistein 100%; Potency, µM (doses to about 46.1 µM), inactives show top-dose activation, actives largely listed as activators; hit rate 1.1% among 380,000; AID 624202, 2012; further: nearly all actives have a fitted effect of over 80% in size
#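 Quantitative HTS in MCF7 cells stably reporting BRCA1 expression via firefly luciferase. Compound treatment lasts 48 h at 37 °C in phenol-red free MEM. Activation is expressed relative to genistein at 10 microM and DMSO.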
# B2AR arrestin – qHTS assay of beta-arrestin-biased ligands of beta2-adrenergic receptor; Beta-2 adrenergic receptor (Homo sapiens), P07550; beta-arrestin recruitment to beta2AR, cell-based reporter; Potency, µM (highest dose often 46.1 µM), without a hit: at the highest dose activation, hits mostly activators; hit rate 0.02% among 330,000; AID 492947, 2010;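 further: 0% = DMSO controls and full agonism = EC100 isoproterenol or metaproterenol; nearly all actives have a fitted effect of over 65% in size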
# Target sequence (P07550 whole entry, looked up): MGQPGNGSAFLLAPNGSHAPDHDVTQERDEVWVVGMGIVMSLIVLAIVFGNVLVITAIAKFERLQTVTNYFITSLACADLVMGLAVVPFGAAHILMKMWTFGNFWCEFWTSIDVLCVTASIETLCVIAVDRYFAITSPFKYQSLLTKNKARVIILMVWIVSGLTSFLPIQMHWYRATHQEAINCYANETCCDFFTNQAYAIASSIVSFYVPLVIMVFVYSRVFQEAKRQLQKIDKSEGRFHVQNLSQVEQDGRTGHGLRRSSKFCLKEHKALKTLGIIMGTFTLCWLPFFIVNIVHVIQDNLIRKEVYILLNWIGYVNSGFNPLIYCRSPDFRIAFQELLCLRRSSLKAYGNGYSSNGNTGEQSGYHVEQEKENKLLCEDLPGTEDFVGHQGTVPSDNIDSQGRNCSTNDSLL
# ERG Ets-DNA blk – qHTS for Small Molecule Inhibitors of the ERG Ets/DNA interaction; Transcriptional regulator ERG (Homo sapiens), P11308; fluorescence polarization, His-ERG Ets domain / labelled DNA; Potency, µM (doses to about 76.9 µM), without a hit: at the highest dose FP activity, negative = inhibition, hits mostly inhibitors; hit rate 0.028% among 370,000; AID 624246, 2012; active means well fitted inhibition curve with a large enough effect in the polarisation, with a control signal flat; the % refers to the polarisation;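 further: polarization taken with two DNA probes labelled with fluorescein and Texas red; % of control where 0% means no effect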
#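 His-tagged ERG Ets domain (1 uM in the protein solution; 300mM KCl, 50mM Tris-HCl, 1mM EDTA, 1mM DTT, pH 7.5) received compound, then a probe mix of 5 nM fluorescein-DNA and 100nM Texas-615-DNA. Fluorescence polarization was read for both dyes.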
# An asterisk follows results filed as active; ? = inconclusive; / = no result given. Unless noted, the call rests on the fitted dose curve; in most records, active means well fitted curve in the direction sought with a large enough effect; inconclusive means small, poorly fitted or top-dose-only effect, or another doubt; inactive means no such curve, though single readings can be large; an effect the other way counts as inactive or inconclusive. Potency means the concentration at half of the fitted maximal effect.
SMILES,Mito fusion act,BRCA1 expr act,B2AR arrestin,ERG Ets-DNA blk
CCC(=O)Nc1ccc2oc(-c3cccnc3)nc2c1,-1.4%,10µM*,0.5%,-1.4%
CNS(=O)(=O)c1cn(CC(=O)Nc2cccc(C(F)(F)F)c2)cc1S(=O)(=O)NC,/,/,/,-0.2%
Nc1n[nH]c(N)c1N=Nc1ccc2c(c1)OCO2,-2.5%,10µM*,-1.0%,3.3%
O=C(/C=C/c1ccc(O)c(O)c1)c1ccccc1O,3.6%,0.0%,0.2%,55.5%
Cc1ccccc1CN1C(=O)C(O)(CC(=O)c2cccc(Br)c2)c2ccccc21 (stereo not drawn),/,/,/,4.1%
CCOC(=O)NN1C(=O)c2ccccc2NC1c1cccnc1 (stereo not drawn),-5.8%,-16.8%,0.3%,1.8%
Cc1ccc(NC(=O)c2ccco2)c([N+](=O)[O-])c1,4.6%,7.94µM*,0.3%,4.9%
O=C(Nc1ccc(Cl)cn1)c1cc2c(s1)-c1ccccc1OC2,3.3%,5.62µM*,-0.5%,7.3%
c1ccc(CCc2nc3ccccc3[nH]2)cc1,-14.7%,6.31µM*,-1.0%,-1.3%
Cc1csc(NC(=O)Cc2coc3cc(C)c(C(C)C)cc23)n1,14.5%,-29.4%,0.4%,0.7%
Cc1ccc(C)c(N2CCN(C(=O)CCS(=O)(=O)c3ccc4c(c3)CCN4C(=O)C3CC3)CC2)c1,11.2µM*,-5.7%,0.2%,2.4%
CCOC(=O)C1CCC(CN(Cc2ccc(Cl)cc2)S(=O)(=O)c2ccc(F)c(C(=O)Nc3cccc(F)c3)c2)CC1 (stereo not drawn),/,/,/,-34.8%
O=C(NNC(=S)Nc1ccccc1Cl)c1ccccc1,-2.2%,12.6µM*,0.5%,9.7%
CCNC(=O)c1ccc(CSc2ccc(Cl)cc2)cc1,16.4%,28.9%,-0.2%,0.9%
O=C(Nc1ccccc1F)n1ncc2cc(Cl)ccc21,5.62µM*,?,-0.6%,-0.4%
Brc1ccc(-c2nc(-c3ccccc3)no2)o1,-4.4%,43.5%,0.2%,-1.0%
Cc1ccc(-c2nc(-c3ccncc3)no2)cc1C,-12.6%,?,8.0%,-0.5%
CCc1ccc(-c2csc(NC(=O)Oc3ccccc3)n2)cc1,6.4%,7.94µM*,-1.0%,-1.1%
CC(C)(C)c1ccc(-n2ncc3c2CCCC3NC(=O)CN2CCCCC2=O)cc1 (stereo not drawn),4.47µM*,-0.3%,-0.6%,4.8%
COc1ccc(O)c(C(=O)CC(=O)c2ccncc2)c1,/,5.62µM*,/,7.4%
CCOC(=O)c1c(NC(=O)Cc2coc3cc(C)ccc23)sc2c1CCCC2,/,/,/,-1.0%
O=C(Nc1ccccc1Cl)NC1CCCCCCC1,1.5%,14.1µM*,0.0%,-2.1%
O=C(Nc1cccc(F)c1)C1CCN(c2nc3ccccc3nc2C(F)(F)F)CC1,/,-22.2%,/,-2.2%
CCOC(=O)c1ccc(NC(=O)Cn2cc(C(=O)c3ccc(Cl)cc3)c(=O)c3ccc(C)nc32)cc1,/,/,/,0.5%
O=C(/C=C/c1ccccc1[N+](=O)[O-])Nc1ccccc1,-0.2%,7.08µM*,-1.0%,11.4%
SMILES,Mito fusion act,BRCA1 expr act,B2AR arrestin,ERG Ets-DNA blk
O=C1c2ccccc2C(=O)C1c1ccccn1,0.0%,2.51µM*,0.1%,-4.1%
Fc1ccccc1N1CCN(C(c2ccccn2)c2nnnn2C2CCCCC2)CC1 (stereo not drawn),12.6µM*,-3.4%,-0.2%,/
CCCSc1nc2c(cnn2-c2ccccc2)c(=O)n1N,0.1%,0.0%,0.2%,6.8%
COc1ccc(-c2ccc3oc(-c4ccsc4)cc(=O)c3c2)cc1F,/,10.5%,0.0%,-2.0%
CCNc1nc(NCC)nc(-n2nc(C)cc2C)n1,1.4%,6.5%,7.94µM*,/
O=C(CSc1ncn(-c2ccccc2)n1)Nc1nc2c(s1)CCCC2,9.6%,2.0%,-0.2%,1.8%
Nc1ccc2c(c1)CC(=O)c1ccccc1S2,20.0%,16.1%,-0.4%,3.5%
Cc1cc(C)n(-c2nc(NC(C)(C)C)nc(NC(C)(C)C)n2)n1,-8.4%,-29.9%,?,-18.7%
Cc1ccccc1C(=O)O/N=C(\N)Cc1cccs1,-5.7%,8.91µM*,-1.2%,0.9%
CSc1ccccc1OCc1cc(C(=O)N(C)Cc2ccc(C)o2)no1,-0.3%,11.2µM*,-1.0%,2.3%
